# Test results: ChEMBL document CHEMBL1157539, “Thousands of chemical starting points for antimalarial lead identification” (Nature, 2010)
# Where “and” joins values, the source holds several entries; their conditions need not be identical. Equal entries are not always repeated.
# Legend:
# Assay type in all cases: functional
# Plasmodium falciparum [1] = experiment: GSK_TCMDC: Inhibition of Plasmodium falciparum 3D7 in whole red blood cells, using parasite LDH activity as an index of growth. Test compounds present at 2uM
# Plasmodium falciparum [2] = experiment: GSK_TCMDC: Inhibition of Plasmodium falciparum Dd2 in whole red blood cells, using parasite LDH activity as an index of growth. Test compounds present at 2uM
# HepG2 = experiment: GSK_TCMDC: Percent inhibition of human HepG2 cell line. Test compounds present at 10uM.
Compound,Inhibition (Plasmodium falciparum [1]),Inhibition (Plasmodium falciparum [2]),Inhibition (HepG2)
COc1ccc2[nH]cc(C3CC4CCC(C3)N4CCC3CCN(C(=O)/C=C/c4ccc(Cl)c(Cl)c4)CC3)c2c1 (stereo unspecified),100%,80%,38%
COc1cc2nc(N(C)C3CCN(Cc4ccccc4)CC3)nc(N)c2cc1OC,99%,93%,19%
COc1cccc(O)c1CNCC(O)c1cccc(C(F)(F)F)c1 (stereo unspecified),98%,96%,31%
O=C(/C=C/c1ccc(Cl)c(Cl)c1)N1CCC(CN2CCC(c3c(Br)[nH]c4ccccc34)CC2)CC1,100%,99%,41%
COCC(=O)N(Cc1cccc(-c2ccc(CNCCc3ccccc3)cc2)c1)C1CCN(Cc2ccccc2)CC1.O=C(O)C(F)(F)F,93%,45%,44%
CCCCCCCCNCC(O)c1ccc(Cl)c(Cl)c1.Cl (stereo unspecified),99%,87%,0%
COc1cccc(/C=C/C(=O)NC2CCC(CN3CCC(c4c[nH]c5ccccc45)CC3)CC2)c1 (stereo unspecified),100% and 94%,26% and 38%,30% and 19%
CC(Cc1ccc(OCCCCOc2ccccc2)cc1)NCCc1ccccc1Cl (stereo unspecified),97%,58%,100%
Cc1[nH]c2ccc([N+](=O)[O-])cc2c1C1=CCN(C)CC1,86%,68%,6%
O=C(/C=C/c1ccc(Cl)c(Cl)c1)N1CCC(CN2CCC(c3c(-c4ccc(F)cc4)[nH]c4ccccc34)CC2)CC1,100%,98%,19%
CC[C@H]1CN2CC[C@H]1C[C@H]2[C@H](O)c1ccnc2ccc(O)cc12.Cl,99%,2%,11%
COc1ccc(CC(C)NCC(O)c2cccc(Cl)c2)cc1C (stereo unspecified),89%,78%,11%
CC[C@H]1CN2CC[C@H]1C[C@H]2[C@H](O)c1cc(-c2ccc(F)cc2C)nc2ccc(OC)cc12.Cl,99%,100%,0%
Br.CC(Cc1ccc(CSC(C)C)cc1)NCC(O)c1cccc(Cl)c1 (stereo unspecified),98%,98%,11%
Br.CNCCc1c(O)ccc2ccccc12,94%,0%,6%
CN(c1cc(NC(=O)c2cccs2)ccn1)C1CCN(Cc2cccc(C#N)c2)CC1.O=C(O)C(F)(F)F,90%,69%,59%
CNCCN(C)C(=O)Oc1c(Cl)c(C)nc(C)c1-c1ccc(Oc2ccc(OC(F)(F)F)cc2)cc1.Cl,97%,96%,0%
CS(=O)(=O)Nc1ccc2[nH]cc(C3CCN(CC4CCC(NC(=O)/C=C/c5ccccc5Cl)CC4)CC3)c2c1 (stereo unspecified),96%,7%,12%
Cc1ccc(CC(C)NCC(O)c2cccc(C#N)c2)cc1 (stereo unspecified),94%,86%,2%
CC(=O)Nc1ccc(OCCN(CC(C)C)c2ccc(C#N)c(C(F)(F)F)c2)c(Cl)c1,94%,94%,13%
CC[C@H]1CN2CC[C@@H]1C[C@H]2[C@H](O)c1cc(N2CCC(c3ccccc3)CC2)nc2ccc(OC)cc12,99%,98%,45%
Cc1csc(NC2=NCCN2)n1.Cl,99%,1%,10%
O=C(/C=C/c1cccc2ccccc12)NC1CCC(CN2CCC(c3c[nH]c4ccccc34)CC2)CC1 (stereo unspecified),100%,72% and 66%,45% and 53%
CC(=O)N(Cc1ccccc1-c1ccc(CNCCc2ccccc2)cc1)C1CCN(Cc2ccccc2)CC1.O=C(O)C(F)(F)F,100%,85%,24%
Cc1[nH]c2ccc(NS(C)(=O)=O)cc2c1C1CCN(CC2CCN(C(=O)/C=C/c3ccc(Cl)c(Cl)c3)CC2)CC1,99%,83%,15%
O=C(/C=C/c1ccc(Cl)c(Cl)c1)NC1CCC(N2CCC(c3c[nH]c4ccc(O)cc34)CC2)CC1 (stereo unspecified),97%,16%,10%
O=C(/C=C/c1ccc(Cl)c(Cl)c1)N1CCC(CN2CCC(c3cn(CC(=O)N4CCCCC4)c4ccccc34)CC2)CC1.O=C(O)C(F)(F)F,100%,65%,52%
